# High-throughput results (PubChem BioAssay)
# VACV E9 pol inh = vaccinia E9 polymerase processive synthesis inhibition. in vitro processive DNA synthesis, absorbance read-out; stronger effect = lower value. normalized absorbance, % (no concentration beside the values). 46,000 tested, 0.94% active. AID 493162; in the data active = normalized absorbance mostly below about 85%, no sharp cut-off; inactive = mostly above about 86%
# An asterisk follows results filed as active; ! = not active in a repeat. This excerpt belongs to a sample that is enriched for hits.
SMILES,VACV E9 pol inh
Cc1ccc2c(c1)C1C=CCC1C(c1ccc(N=Cc3ccccc3)cc1)N2 (configuration not stated),96.9
CCOC(=O)C12CCC(C(=O)O)(CC1)CC2,96.1
O=C1NC(=S)S/C1=C\c1ccccc1C(F)(F)F,73.2
CCOC(=O)c1sc2nc3c(c(-c4ccc(OC)cc4)c2c1N)CCC3,97.7
COc1ccc2cc3cc(C(=O)NCCCN4CCCCCC4)oc3nc2c1,62.9*
C=CCn1c(NC(C)c2cc(Cl)ccc2O)nc2ccccc21 (configuration not stated),101.9
COc1ccc2cc3[n+](cc2c1OC)CCc1cc2c(cc1-3)OCO2,81.7*
O=C(O)CCC(=O)Nc1cccc(O)c1,100.0
O=C1CC(N2C(=O)C3CC=CCC3C2=O)C2COC1O2 (configuration not stated),101.4
Cc1nn(-c2ccccc2)c2sc(C(=O)NCc3ccccc3)cc12,85.7
CSc1nnc(NC(=O)C(C)C)s1,101.4
N=C(N)SCc1ccccc1,95.9
N#CC(C(N)=O)=C1CCCCCC1,99.4
CCOC(=O)N1CCN(C(=O)c2ccc3nc(-c4ccccc4)c(-c4ccccc4)nc3c2)CC1,100.2
O=C(CC(=O)c1ccccc1)Nc1cc(C(F)(F)F)ccc1Cl,99.6
Cc1ccc2oc(-c3ccccc3)cc(=NCCO)c2c1,48.6*
CCCCCCCCCCCCCCCC[n+]1ccccc1,17.1*
CCOc1ccc(-c2nc3ccc(Br)cc3c(C(=O)O)c2C)cc1,101.1
Cc1ccc(N(CC(O)Cn2c3ccccc3c3ccccc32)S(=O)(=O)c2ccccc2)cc1 (configuration not stated),100.6
CN1CCN(c2cc(-c3ccccc3)nc3ccccc23)CC1,78.9*
O=C(O)c1cc2ccc3cccc4ccc(c1)c2c34,77.0*
CC(C)(C)C(=O)Nc1ccc(O)c(-c2nc3ccccc3s2)c1,98.9
CC(NC(=O)c1ccccc1C(=O)NC(C)c1ccc2c(c1)OCCO2)c1ccc2c(c1)OCCO2 (configuration not stated),104.6
O=C(CS(=O)(=O)c1cn(Cc2ccc(Cl)cc2)c2ccccc12)Nc1ccccc1,85.4
O=C1NC(=Nc2ccccc2)S/C1=C\c1ccccc1,87.5
SMILES,VACV E9 pol inh
O=S(=O)(c1cc(Cl)ccc1Cl)N1CCCCC1,103.8
O=c1ccc2ccc(OCc3ccc(Cl)cc3)cc2o1,99.3
CCc1ccc(NC(=O)CSC2=C(C#N)C3(CCCCC3)C(C#N)C(=O)N2)cc1 (configuration not stated),96.9
Cc1cc(C)c(S(=O)(=O)NCc2ccc(C(=O)NCCc3ccc(Cl)cc3)cc2)c(C)c1,100.5
CC1=C(C)N(c2ccccc2)NC(=S)S1,100.3
COc1cccc2sc(=NC(=O)c3cccc4ccccc34)n(C)c12,101.1
CCC(=O)NC(Nc1cccnc1Cl)(C(F)(F)F)C(F)(F)F,100.2
CC(C)(c1ccc(OCC2CO2)cc1)c1ccc(OCC2CO2)cc1 (configuration not stated),100.4
Cc1c(CNC(=O)c2ccc(C(F)(F)F)cc2)sc2ccccc12,99.1
CC1CN(C(=O)N2CCC(C(=O)O)CC2)c2cc(Cl)ccc2O1 (configuration not stated),67.7*
O=C(c1ccc(Br)o1)N1CCN(c2ccccc2F)CC1,96.7
O=C(O)C1Nc2ccccc2C2C=CCC12 (configuration not stated),9.8*
CCC(C(=O)Nc1cccc(NC(C)=O)c1)c1ccccc1 (configuration not stated),99.8
O=c1cc(-c2ccccc2)oc2cc(Cl)ccc12,98.4
Cc1ccccc1CNCCc1c[nH]c2ccccc12,95.1
COc1ccc(-c2nc3ccc4ccccc4c3c3c2CCCC3)cc1,99.9
c1ccc(-c2cn3c4ccccc4n(CCN4CCCCC4)c3n2)cc1,58.8*
Cc1cccc(CN2CCN(C(=O)CC(C)C)CC2)c1,59.3*
CN=C1NC(=NC)c2ccccc21,98.2
COc1ccc(NC(=O)CSC(=O)c2ccccc2)cc1Cl,70.8
NC(=Nc1ccccc1)C(F)(F)F,100.5
CC(C)NC(=O)c1cc2c(s1)-c1ccccc1SC2,93.7
CCC(=O)O[C@H]1[C@H](O[C@@H]2[C@@H](C)[C@H](O[C@H]3C[C@@](C)(OC)[C@@H](O)[C@H](C)O3)[C@@H](C)C(=O)O[C@H](CC)[C@@](C)(O)[C@H](O)[C@@H](C)C(=O)[C@H](C)C[C@@]2(C)O)O[C@H](C)C[C@@H]1N(C)C,94.9
Cc1cc(C)nc(NC(N)=NCc2ccccc2)n1,97.7
O=C(NCC1COc2ccccc2O1)c1ccc2c(Cl)c3c(nc2c1)CCCC3 (configuration not stated),106.9
SMILES,VACV E9 pol inh
CCC(C(=O)O)n1nc(C)c2sc3ccccc3c2c1=O (configuration not stated),101.9
O=c1cc(CSc2nc3ccccc3o2)[nH]c(=S)[nH]1,100.3
CN(C)CCCNc1c2c(nc3ccccc13)CCC2,26.7*
COc1ccc(C(=O)Nc2ccc(S(=O)(=O)N3CCCCC3C)cc2)c(OC)c1OC (configuration not stated),99.9
COc1ccc(-c2n[nH]c(C(F)(F)F)c2-c2cc3ccccc3o2)c(O)c1,63.2*
C(=NCc1ccccc1)c1cn(-c2ccccc2)nc1-c1cccnc1,98.2
O=c1[nH][nH]c(=S)n1C1CC1,95.9
COC(=O)C(N=Cc1ccccc1)c1ccccc1 (configuration not stated),104.7
CCn1c2ccccc2n2cc(-c3ccccc3)nc12,94.2
Cc1cc(C)nc(/N=C(\N)Nc2ccccc2)n1,41.2*
CN1C(=O)/C(=C/c2cn(CC(=O)O)c3ccccc23)c2ccccc21,73.1*
Cn1c2ccccc2c2c3c(c4c5ccccc5n(CCC#N)c4c21)CNC3=O,98.0
CSc1ccccc1NC(=O)COC(=O)/C=C/c1ccc(F)cc1,96.5
CC(CN(C)Cc1ccccc1)OC(=O)c1cc2ccccc2o1 (configuration not stated),95.2
O=C1c2ccccc2NC(c2cccc(O)c2)N1O (configuration not stated),95.9
CCc1ccc(/C=C2\CN(C)C/C(=C\c3ccc(CC)cc3)C2O)cc1,100.2
CCc1cc2c(=O)c(-c3nc4ccccc4s3)c(C(F)(F)F)oc2cc1O,98.9
O=C(CC1(O)C(=O)Nc2ccccc21)c1cccc(-n2cnnn2)c1 (configuration not stated),94.2
O=C(NCCc1ccccc1)C1CCN(C(=O)C(C(=O)c2ccccc2)n2ccccc2=O)CC1 (configuration not stated),84.9
CC(=Nc1c2c(nc3ccccc13)N(C)CC2)N(C)C,99.8
COc1ccc(/C(O)=C/c2nc3ccc(C(=O)N4CCOCC4)cc3[nH]c2=O)cc1OC,80.5
CC1CCCC(C)N1C(=O)Cn1cc(/C=C2/C(=O)N(C)c3ccccc32)c2ccccc21 (configuration not stated),121.7
CN(C)/C=C/C(=N)SCc1c(F)cccc1Cl,75.0*
Cn1c(SCc2ccccc2)nc2c([nH]c3ccccc32)c1=O,97.2
CC(=O)Nc1c(C(=O)O)oc2ccc(Br)cc12,99.5
SMILES,VACV E9 pol inh
Cc1cc(O)c(CN2CCN(C)CC2)c2oc(=O)c3ccccc3c12,81.4*
OC(CNC1CCCC1)Cn1c2ccccc2c2ccccc21 (configuration not stated),80.1*
Clc1ccc(CSc2ncc(-c3ccc(Cl)cc3)[nH]2)cc1,100.5
CCN1CCN(c2nc(-c3cccc(Cl)c3)c3c(n2)-c2ccccc2OC3)CC1,94.6
S=c1[nH]c(-c2ccccc2)c(-c2ccccc2)o1,62.5*
Cc1cc(C(=O)NCc2ccc3c(c2)OCO3)nc2c1c(C)nn2-c1ccccc1Cl,106.3
Cc1ccnc(NC(=O)c2cccs2)c1,99.9
CN(C)c1cccc(C(=O)OCC(=O)c2ccc(F)cc2)c1,104.6
O=C(O)c1ccccc1NCc1ccccc1Cl,63.8
Cc1cccc(NC(=O)Nc2cccc(C)c2)c1,105.4
COc1ccc2c(c1OC)CN(C)CCc1cc3c(cc1C(O)C2)OCO3 (configuration not stated),110.1
CCOc1ccc(N)cc1OCC,101.1
CCn1c(NCc2ccccn2)nc2ccccc21,112.8
CCNc1ccc(S(=O)(=O)C(F)(F)F)cc1N,102.5
CCOC(=O)C1=Cc2sc3c(c2CS1)CCCC3,103.0
